Source: PubChem BioAssay (Tox21)
Records with an inconclusive call do not appear. Values without a mark were called inactive. Activity calls are given as the source filed them. Calls come from the whole dose curve; as a rule, active = well fitted cell-killing curve with a large enough effect in the repeat runs; inconclusive = weak or mixed curves, or effect the other way; inactive = flat fitted curve, though single readings scatter.
% is set by controls: 0 for no effect and ±100 for the full control effect.

Experiment: qHTS assay to identify small molecule that activate the aryl hydrocarbon receptor (AhR) signaling pathway - cell viability counter screen (AID 743086);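 note: HepG2 liver cells carrying the AhR DRE luciferase reporter; nearly all actives have a fitted effect of over 45% in size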
Conditions: HepG2-AhR-luc viability, CellTiter-Fluor, 24 h; series mostly up to 70.3 µM
Source text: U.S. Tox21 Program National Center for Advancing Translational Sciences [NCATS] NIH Chemical Genomics Center [NCGC] U.S. Environmental Protection Agency [EPA] National Institutes of Environmental Health Sciences [NIEHS] National Toxicology Program [NTP] U.S. Food and Drug Administration [FDA] Tox21 Assay overview: The Aryl hydrocarbon Receptor (AhR), a member of the family of basic helix-loop-helix transcription factors, is crucial to adaptive responses to environmental changes. AhR mediates cellular responses to environmental pollutants such as aromatic hydrocarbons through induction of phase I and II enzymes but also interacts with other nuclear receptor signaling pathways A cell based HepG2-AhR-luc assay (HG2L7.5c1 cell line, developed by Dr. Michael S. Denison, University of California at Davis) was used to assess the activation of AhR. HepG2 (human hepatocellular carcinoma) cells were stably transfected with an Ah receptor-responsive firefly luciferase reporter gene plasmid containing 20 dioxin responsive elements and luciferase reporter gene. Increased luciferase activity can be used to identify the compounds that induce AhR activation. The cytotoxicity of the compounds screened against the HepG2-AhR-luc cell line was tested in parallel by measuring the cell viability using CellTiter-Fluor assay in the same wells.
Tox21 Assay Protocol Summary: 4000 cells in 5 uL/well were dispensed into white wall/solid bottom 1536-well plates using a Multidrop Combi (Thermo Fisher Scientific Inc., Waltham, MA) dispenser. After the assay plates were incubated at 37C for 5 h, 23 nL of compound or DMSO vehicle was transferred to the assay plates by a pintool station (Kalypsys, San Diego, CA). The plates were incubated at 37C for 24 hr. For cell viability measurement, 1 ul/well of CellTiter-Fluor reagent (Promega, Madison, WI) was added into the assay plates using a Flying Reagent Dispenser (FRD) (Aurora Discovery, CA),and then the assay plates were incubated at 37C for 30 min. The fluorescence intensity in the plates was measured using a ViewLux plate reader (PerkinElmer, Shelton, CT), followed by the addition of 4 uL of ONE-Glo Luciferase Assay reagent (Promega) using an FRD (Aurora Discovery). After the assay plates were incubated at room temperature for 30 min, luminescence intensity was measured using a ViewLux plate reader (Perkin Elmer).
For `N=C(N)N`, the outcome was “inactive”. For `NC(=O)CC[C@@H](N)C(=O)O`, the outcome was “inactive”. In the case of `CC(C)(C)C(=O)CCc1ccc(Cl)cc1`, the outcome is reported as “inactive”. In the case of `COc1ccc(Cl)cc1C`, the outcome is reported as “inactive”. For `CC(=O)Nc1ccc(OCCOCCOc2ccc(NC(C)=O)cc2)cc1`, the outcome was “inactive”. For `CCCCc1ccc(Cl)cc1`, the outcome was “inactive”. With `Cc1cccc(N)n1` the outcome was “inactive”. In the case of `CC(C)(Sc1cc(C(C)(C)C)c(O)c(C(C)(C)C)c1)Sc1cc(C(C)(C)C)c(O)c(C(C)(C)C)c1`, the outcome is reported as “inactive”. In the case of `BrCCOc1ccccc1`, the outcome is reported as “inactive”. For `C[n+]1ccccc1/C=N/O`, the outcome was “inactive”. With `CCCCN=C(N)N=C(N)N` the outcome was “inactive”. With `O=C(CCBr)N1CCN(C(=O)CCBr)CC1` the outcome was “inactive”. With `O=C1c2ccccc2C(=O)N1CO` the outcome was “inactive”. In the case of `O=C(O)P(=O)(O)O`, the outcome is reported as “inactive”. For `CCCCS`, the outcome was “inactive”. For `CC/C=C\CCOC(=O)c1ccccc1`, the outcome was “inactive”. In the case of `CCN1CCN(C(=O)N[C@@H](C(=O)N[C@@H]2C(=O)N3[C@@H]2SC(C)(C)[C@H]3C(=O)O)c2ccccc2)C(=O)C1=O`, the outcome is reported as “inactive”. For `c1cc2ccc3ccc4ccc5cccc6c(c1)c2c3c4c56`, the viability change, negative = cytotoxic was 13.2% [at 3.79 µM]. For `CC(C)OCCO`, the outcome was “inactive”. With `CC(CN1CC(=O)NC(=O)C1)N1CC(=O)NC(=O)C1` (stereo not given) the outcome was “inactive”. In the case of `N#Cc1ccccc1C#N`, the outcome is reported as “inactive”. With `Cc1cc(C)c(C)c(C)c1` the outcome was “inactive”. In the case of `CCOc1ccccc1OCCN[C@H](C)Cc1ccc(OC)c(S(N)(=O)=O)c1`, the outcome is reported as “inactive”. For `CC(C)C[P+](C)(CC(C)C)CC(C)C`, the outcome was “inactive”. In the case of `CCCCCCCCCCCBr`, the outcome is reported as “inactive”. In the case of `NNC(=O)OCc1ccccc1`, the outcome is reported as “inactive”. In the case of `Cc1ccc(Br)cc1`, the outcome is reported as “inactive”. For `C=CCN(CC=C)CC=C`, the outcome was “inactive”. In the case of `CCN1CCN(C(=O)N[C@@H](C(=O)N[C@@H]2C(=O)N3C(C(=O)O)=C(CSc4nnnn4C)CS[C@H]23)c2ccc(O)cc2)C(=O)C1=O`, the outcome is reported as “inactive”. With `C/C=C/C(=O)CCCC` the outcome was “inactive”. With `Cc1ccc(N)nc1` the outcome was “inactive”. In the case of `O=c1[nH]c(=O)c2cn[nH]c2[nH]1`, the outcome is reported as “inactive”. For `CC(=O)Nc1ccc(S(=O)(=O)Nc2cc(C)on2)cc1`, the outcome was “inactive”. In the case of `O=C(O)CCC(=O)Nc1ccc(S(=O)(=O)Nc2nccs2)cc1`, the outcome is reported as “inactive”. With `N[C@H]1C(O)O[C@H](CO)[C@@H](O)[C@@H]1O` (stereo not given in full) the outcome was “inactive”. For `Nc1nc(Cl)cc(Cl)n1`, the outcome was “inactive”. In the case of `C=CCCCCCCCCCCCCCC`, the outcome is reported as “inactive”. For `CC(C)(O)CCCC1=CCC(C=O)CC1` (stereo not given), the outcome was “inactive”. In the case of `CC(C)OC(=O)C(C(=O)OC(C)C)=C1SC=CS1`, the outcome is reported as “inactive”. In the case of `CC12CCCC=C1C(=O)OC2=O` (stereo not given), the outcome is reported as “inactive”.
